Measured values from PubChem BioAssay (NCATS).
Inconclusive results are not listed. The source made the active and inactive calls. The call rests on the fitted dose curve.

What was measured:
[1] = Primary qHTS for inhibitors of SARS-S pseudo-typed particle cell entry (AID 1479145); further: nearly all actives have a fitted effect of over 45% in size; on activity change, negative = inhibition: series mostly up to about 57 µM
[2] = Primary qHTS for Huh7 cytotoxicity: counterscreen for inhibitors of MERS-S pseudotyped particle cell entry (AID 1479147)
[3] = Primary qHTS for inhibitors of MERS-S pseudo-typed particle cell entry (AID 1479149); further: nearly all actives have a fitted effect of over 60% in size; on activity change, negative = inhibition: series mostly up to about 57 µM
[4] = Primary qHTS for Vero E6 cytotoxicity: counterscreen for inhibitors of SARS-S pseudo-typed particle cell entry (AID 1479150)
On the % scale 0 is the no-effect control and ±100 the full control effect.

CCN(CC)C(=O)N[C@@H]1C=C2c3cccc4[nH]cc(c34)C[C@@H]2N(C)C1
inactive: Potency [1] | Potency [2] | Potency [3] | Potency [4]

O[C@@H]1CO[C@H]2[C@@H]1OC[C@@H]2O
inactive: Potency [1] | Potency [2] | Potency [3] | Potency [4]

Cc1ccc(C)c(OCCCC(C)(C)C(=O)O)c1
inactive: Potency [1] | Potency [2] | Potency [3] | Potency [4]

CN1C(CCl)Nc2cc(Cl)c(S(N)(=O)=O)cc2S1(=O)=O (stereo not drawn)
inactive: Potency [1] | Potency [2] | Potency [3] | Potency [4]

CCOC(=O)C1=C(C)NC(C)=C(C(=O)OC)C1c1cccc(Cl)c1Cl (stereo not drawn)
inactive: Potency [1] | Potency [2] | Potency [3] | Potency [4]

CC1(C)O[C@@H]2[C@@H](CO[C@@]3(COS(N)(=O)=O)OC(C)(C)O[C@@H]23)O1
inactive: Potency [1] | Potency [2] | Potency [3] | Potency [4]

Nc1nc2c(ncn2COC(CO)CO)c(=O)[nH]1
inactive: Potency [1] | Potency [2] | Potency [3] | Potency [4]

CC1=NS(=O)(=O)c2cc(Cl)ccc2N1
inactive: Potency [1] | Potency [2] | Potency [3] | Potency [4]

NCCC(O)(P(=O)(O)O)P(=O)(O)O
inactive: Potency [1] | Potency [2] | Potency [3] | Potency [4]

CC(C)NCC(O)COc1ccc(CCOCC2CC2)cc1 (stereo not drawn)
inactive: Potency [1] | Potency [2] | Potency [3] | Potency [4]

O=c1n(CCCN2CCN(c3cccc(Cl)c3)CC2)nc2ccccn12
inactive: Potency [1] | Potency [2] | Potency [3] | Potency [4]

O=C1Cc2cc(CCN3CCN(c4nsc5ccccc45)CC3)c(Cl)cc2N1
inactive: Potency [1] | Potency [2] | Potency [3] | Potency [4]

CCn1cc(C(=O)O)c(=O)c2ccc(C)nc21
inactive: Potency [1] | Potency [2] | Potency [3] | Potency [4]

Cc1ccc(S(=O)(=O)NC(=O)NN2CCCCCC2)cc1
inactive: Potency [1] | Potency [2] | Potency [3] | Potency [4]

CN(C)CCc1c[nH]c2ccc(CS(=O)(=O)N3CCCC3)cc12
inactive: Potency [1] | Potency [2] | Potency [3] | Potency [4]

CC(C)NCC(O)COc1cccc2[nH]ccc12 (stereo not drawn)
inactive: Potency [1] | Potency [2] | Potency [3] | Potency [4]

CC(=O)OCC(CCn1cnc2cnc(N)nc21)COC(C)=O
inactive: Potency [1] | Potency [2] | Potency [3] | Potency [4]

COC(=O)[C@@H]1CC2=CC(=O)CC[C@]2(C)[C@@]23O[C@@H]2C[C@@]2(C)[C@@H](CC[C@@]24CCC(=O)O4)[C@H]13
inactive: Potency [1] | Potency [2] | Potency [3] | Potency [4]

CNS(=O)(=O)Cc1ccc2[nH]cc(CCN(C)C)c2c1
inactive: Potency [1] | Potency [2] | Potency [3] | Potency [4]

CCOC(=O)[C@H](CCc1ccccc1)N[C@@H](C)C(=O)N1Cc2ccccc2C[C@H]1C(=O)O
inactive: Potency [1] | Potency [2] | Potency [3] | Potency [4]

CCCN(CCC)CCc1cccc2c1CC(=O)N2
inactive: Potency [1] | Potency [2] | Potency [3] | Potency [4]

CNCCc1ccccn1
inactive: Potency [1] | Potency [2] | Potency [3] | Potency [4]

CCC1(c2ccccc2)C(=O)NCNC1=O
inactive: Potency [1] | Potency [2] | Potency [3] | Potency [4]

CC[C@@H](CO)NCCN[C@@H](CC)CO
inactive: Potency [1] | Potency [2] | Potency [3] | Potency [4]

C[C@@H]1C[C@H]2[C@@H]3CCC4=CC(=O)C=C[C@]4(C)[C@@]3(F)[C@@H](O)C[C@]2(C)[C@@]1(O)C(=O)CO
inactive: Potency [1] | Potency [2] | Potency [3] | Potency [4]

CCCc1cc(=O)[nH]c(=S)[nH]1
inactive: Potency [1] | Potency [2] | Potency [3] | Potency [4]

CCN(CC)CCNC(=O)c1cc(Cl)c(N)cc1OC
inactive: Potency [1] | Potency [2] | Potency [3] | Potency [4]

CC1=C(C(=O)O)N2C(=O)[C@@H](NC(=O)[C@H](N)c3ccccc3)[C@H]2SC1
inactive: Potency [1] | Potency [2] | Potency [3] | Potency [4]

CC[C@]1(O)C[C@@H]2CN(CCc3c([nH]c4ccccc34)[C@@](C(=O)OC)(c3cc4c(cc3OC)N(C)[C@H]3[C@@](O)(C(=O)OC)[C@H](OC(C)=O)[C@]5(CC)C=CCN6CC[C@]43[C@@H]65)C2)C1
inactive: Potency [1] | Potency [2] | Potency [3] | Potency [4]

N[C@@H](C(=O)N[C@@H]1C(=O)N2C(C(=O)O)=C(Cl)CS[C@H]12)c1ccccc1
inactive: activity change, negative = inhibition [1] -16.1% [at 11.4 µM] | outcome [2] inactive [at 11.4 µM] | outcome [3] inactive [at 11.4 µM] | outcome [4] inactive [at 11.4 µM]

CC(C)(C)NC(=O)[C@@H]1CN(Cc2cccnc2)CCN1C[C@@H](O)C[C@@H](Cc1ccccc1)C(=O)N[C@H]1c2ccccc2C[C@H]1O
inactive: Potency [1] | Potency [2] | Potency [3] | Potency [4]

CN(C)c1nc(N(C)C)nc(N(C)C)n1
inactive: Potency [1] | Potency [2] | Potency [3] | Potency [4]
